Source: PubChem (National Center for Advancing Translational Sciences (NCATS))
SMN2 splice up – increases expression of the SMN2 splice variant; HEK293 SMN2-luciferase splicing reporter, luminescence, 30-36 h; Potency, µM (highest dose often 46.1 µM), without a hit: at the highest dose activity change, positive = activation, actives largely listed as activators; 2.8% of 210,000 active; note: % of control where 0% means no effect; nearly all actives have a fitted effect of over 55% in size
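HEK293 cells carry an SMN2 minigene-luciferase reporter in which exon 7 inclusion puts luciferase in frame. Cells were seeded at 2000 cells/well, attached for 10-12 hours, then exposed to compounds for 30-36 hours at 37C before ONE-Glo luminescence.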
FLuc modulator – counter-screen for miR-21 project: firefly luciferase inhibitors or activators; purified FLuc, Km substrates, luminescence inhibition; Potency, µM (series often up to 57.5 µM), without a hit: top-dose activity change, negative = inhibition, usual class: inhibitors; 6.9% of 360,000 active;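 note: plate controls were vehicle for no effect and reference inhibitor for full effect; nearly all actives have a fitted effect of over 55% in size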
Target sequence (P08659 whole entry, looked up): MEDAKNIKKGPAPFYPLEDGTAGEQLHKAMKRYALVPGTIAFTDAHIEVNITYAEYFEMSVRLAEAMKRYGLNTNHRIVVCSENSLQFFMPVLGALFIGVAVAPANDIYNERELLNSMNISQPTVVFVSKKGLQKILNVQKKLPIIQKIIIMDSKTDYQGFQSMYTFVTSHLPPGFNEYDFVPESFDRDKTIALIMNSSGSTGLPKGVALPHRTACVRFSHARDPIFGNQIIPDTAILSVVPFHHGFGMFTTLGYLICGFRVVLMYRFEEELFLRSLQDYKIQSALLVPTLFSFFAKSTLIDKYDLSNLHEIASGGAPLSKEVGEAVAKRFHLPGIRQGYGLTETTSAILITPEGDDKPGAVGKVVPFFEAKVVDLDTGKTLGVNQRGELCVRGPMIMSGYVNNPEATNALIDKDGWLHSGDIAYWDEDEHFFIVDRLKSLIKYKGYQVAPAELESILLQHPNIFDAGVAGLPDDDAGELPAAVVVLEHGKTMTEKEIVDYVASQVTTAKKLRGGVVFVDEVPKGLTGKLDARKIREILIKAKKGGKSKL
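Biochemical qHTS of compounds, final roughly 60 µM downward over six points, against 10 nM purified firefly luciferase using Km concentrations of substrates (10 uM D-luciferin, 10 uM ATP) in Tris acetate pH 7.5 buffer; luminescence output.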
NPC1 prom act – NPC1 promoter activation; Potency, µM (highest dose often 9.22 µM), inactives show at the top dose activation, hits mostly activators; AID 485313; 2.4% of 320,000 active; Huh7 NPC1 promoter luciferase reporter, 24 h; note: % of control where 0% means no effect; nearly all actives have a fitted effect of over 60% in size
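Luminescence read-out of NPC1 promoter-driven luciferase in stably transfected Huh7 cells; compounds delivered in DMSO and left 24 h at 37C, 5% CO2, qHTS titration format.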
ELG1 genotoxic – inducers of genotoxicity in HEK293T ELG1-luciferase cells | HEK293T ELG1-luciferase reporter, luminescence, 16 h | Potency, µM (series often up to 46 µM), without a hit: top-dose activity change, positive = activation, most hits filed as activators | 1.3% of 330,000 active | AID 504466; note: % of control where 0% means no effect; nearly all actives have a fitted effect of over 60% in size
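After overnight (16 hr) compound treatment at 37 °C, ELG1-luciferase HEK293T cells were lysed with ONE-Glo; luminescence quantified 30 min later at room temperature.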
Rab9 prom act – activates the Rab9 promoter. Huh7 Rab9 promoter-luciferase reporter, luminescence, 24 h. Potency, µM (titrated, usually from 9.22 µM), for the others: at the top dose activation, negative = inhibition, hits mostly activators. 2.8% of 320,000 active; note: % of control where 0% means no effect; nearly all actives have a fitted effect of over 60% in size
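Measured in stably transfected Huh7 cells bearing a Rab9 promoter–luciferase construct: 24 h compound treatment at 37 °C, followed by luminescence detection.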
p53 reactivator – re-activators of mutant p53. 0.063% of 320,000 active. H1299 p53-A138V BP100-luciferase reporter, luminescence, 24 h. Potency, µM (highest dose often 92.2 µM), for the others: at the highest dose activity change, positive = activation, actives largely listed as activators; note: % of control where 0% means no effect; nearly all actives have a fitted effect of over 45% in size
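p53-null H1299 cells stably carrying temperature-sensitive p53-A138V and a BP100-luciferase reporter were pinned with compounds (4-point, 1:5 series) and held 24 hrs at 37 deg C. Luminescence was read 10 min after detection reagent.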
* hit, by the source's call; ! = not confirmed by another sample; [ ] = another dose, or the depositor's remark. Only some compounds are listed: those with a hit (about 7.4% of all), similar ones and a draw of the others. Calls come from the whole dose curve; as a rule, active = well fitted curve in the direction sought with a large enough effect; inconclusive = small, poorly fitted or top-dose-only effect, or another doubt; inactive = no such curve, though single readings can be large; an effect the other way counts as inactive or inconclusive. Potency is the fitted concentration of half-maximal effect.

What do the screens show for `O=C(NCc1ccccc1)c1ccc2c(=O)[nH]c3c(C(=O)NCC4CCCO4)sc(=S)n3c2c1` (centres undefined)?
SMN2 splice up: 18%; FLuc modulator: 27µM*; NPC1 prom act: -4%; ELG1 genotoxic: -5%; Rab9 prom act: 5%; p53 reactivator: 3%

Results for CCc1ccc(-c2csc(NC(=O)C3=COCCO3)n2)cc1 ?
FLuc modulator: 8.5µM*; NPC1 prom act: 0.89µM*; ELG1 genotoxic: inconclusive; Rab9 prom act: 0.79µM*; p53 reactivator: inconclusive

What do the screens show for `Cn1cnnc1SCC(=O)Nc1ccc2nc(SCc3ccccc3Cl)sc2c1`?
SMN2 splice up: -13%; FLuc modulator: 17µM*; NPC1 prom act: 16%; ELG1 genotoxic: 5%; Rab9 prom act: 26%; p53 reactivator: 25%

Results for COc1cc(NC(=O)NC2Cc3ccccc3C2)cc(OC)c1 ?
FLuc modulator: 17µM*; NPC1 prom act: 5%; ELG1 genotoxic: 8%; Rab9 prom act: 15%; p53 reactivator: 9%

Results for CSc1nnc2c(n1)OC(C)=Nc1ccccc1-2 ?
SMN2 splice up: 6%; FLuc modulator: 3%; NPC1 prom act: 1%; ELG1 genotoxic: 0%; Rab9 prom act: -3%; p53 reactivator: 0%

What do the screens show for `Cc1ccc2c(c1)sc1nc(=O)n(-c3cccc(Cl)c3)c(=O)n12`?
SMN2 splice up: 11µM*!; FLuc modulator: 6%; NPC1 prom act: 1.6µM*; ELG1 genotoxic: inconclusive; Rab9 prom act: 1.6µM*; p53 reactivator: inconclusive

How did COc1cccc([C@@H]2Oc3ccc(OC)cc3C(=O)[C@H]2OC(=O)NC2CCCC2)c1 do in these assays?
SMN2 splice up: 4%

How did Cc1ccc(Nc2cc(C)c3ccc(O)cc3n2)cc1C do in these assays?
FLuc modulator: 17µM*; NPC1 prom act: 3%; ELG1 genotoxic: 13%; Rab9 prom act: 1%; p53 reactivator: inconclusive

Results for Cc1cc(C(=O)CSc2nnnn2C)c(C)n1C1CC1 ?
SMN2 splice up: 10µM*; FLuc modulator: inconclusive; NPC1 prom act: inconclusive; ELG1 genotoxic: inconclusive; Rab9 prom act: 2.8µM*; p53 reactivator: inconclusive

Results for CCc1ccc(CNC(=O)c2ccc(CS(=O)(=O)Cc3ccccc3C)o2)cc1 ?
FLuc modulator: -4%

Results for CCOC(=O)CNC(=O)CSc1nnc(NC(=O)c2ccc(C)cc2)s1 ?
SMN2 splice up: 5µM*; FLuc modulator: 0.6µM*; NPC1 prom act: 1.8µM*; ELG1 genotoxic: inconclusive; Rab9 prom act: 0.56µM*; p53 reactivator: 27%

How did CCN(CC(=O)Nc1ccc(NC(C)=O)cc1)C(=O)/C=C/c1ccc([N+](=O)[O-])cc1 do in these assays?
FLuc modulator: inconclusive; NPC1 prom act: 5%; ELG1 genotoxic: -5%; Rab9 prom act: 2%; p53 reactivator: 4%

Results for COc1ccc(CNC(=O)c2sc3nc4c(c(C(F)(F)F)c3c2N)CCC4)cc1OC ?
SMN2 splice up: -76%; FLuc modulator: 21µM*; NPC1 prom act: 0%; ELG1 genotoxic: 4%; Rab9 prom act: -5%; p53 reactivator: -8%

Results for O=C(Nc1cc(F)ccc1F)c1ccc(CN2CC(=O)N3CCCCC3C2=O)cc1 (centres undefined) ?
FLuc modulator: 3%

What do the screens show for `CCCCOC(=O)c1cc2c(cn1)[nH]c1ccccc12`?
SMN2 splice up: 18µM*

Results for NC(=O)c1c[nH]c2ccccc12 ?
SMN2 splice up: -2%; FLuc modulator: -10%; NPC1 prom act: -2%; ELG1 genotoxic: 3%; Rab9 prom act: -3%; p53 reactivator: -2%

Results for Cc1onc(-c2ccccc2)c1C(=O)NN1CCOCC1 ?
ELG1 genotoxic: -3%; p53 reactivator: -5%
